PLK1 PBD inh: inhibitors of human PLK1 polo-box domain binding; P53350; Plk1 PBD binding of FITC phosphopeptide, fluorescence polarization; Potency, µM, without a hit: max response, negative = inhibition, usual class: inhibitors; 2.8% of 360,000 active; AID 720504; also: series mostly up to about 57 µM; % is scaled to controls: 0 for no effect and ±100 for the full control effect; nearly all actives have a fitted effect of over 65% in size
JMJD2A Tudor inh: blocks the human JMJD2A Tudor domain; O75164; AlphaScreen JMJD2A-Tudor / H3K4me3 peptide binding; Potency, µM (titrated, usually from 114 µM), inactives show top-dose activity change, negative = inhibition, hits mostly inhibitors; 4.4% of 390,000 active; also: % is scaled to controls: 0 for no effect and ±100 for the full control effect; nearly all actives have a fitted effect of over 50% in size
BAZ2B inh: BAZ2B (human) inhibition; Q9UIF8; AlphaScreen BAZ2B-H3K14Ac peptide displacement; Potency, µM (highest dose often 114 µM), without a hit: at the highest dose activity change, negative = inhibition, most hits filed as inhibitors; 4.4% of 360,000 active; AID 504333; also: % is scaled to controls: 0 for no effect and ±100 for the full control effect; nearly all actives have a fitted effect of over 60% in size
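BAZ2B 50 nM plus b-H3(5-23)K14Ac 50 nM, PBS pH 7.4/0.01% Tween-20, 30 min RT; compound added (max 110 uM), 30 min RT; streptavidin donor/Ni-chelate acceptor beads 10 ug/mL final, 20 min dark; AlphaScreen read.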
L3MBTL1 block: inhibitors of human L3MBTL1; Q9Y468; AlphaScreen L3MBTL1–H3K9me1 peptide binding; Potency, µM (top dose mostly 57.1 µM), for inactives: top-dose activity, negative = inhibition, actives largely listed as inhibitors; 0.66% of 230,000 active; AID 485360; also: % is scaled to controls: 0 for no effect and ±100 for the full control effect; nearly all actives have a fitted effect of over 60% in size
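First, the protein-peptide complex forms for 30 min at room temperature (L3MBTL1 50 nM, biotinylated H3K9me1 peptide 75 nM). Next, compounds are pin-transferred and incubated 30 min. Finally, AlphaScreen beads are added and read after 30 min.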
HP1b chromo inh: HP1-beta chromodomain-methylated histone interaction inhibition. P83916. AlphaScreen HP1-beta / biotin-H3K9me3 peptide binding. Potency, µM (highest dose often 114 µM), without a hit: top-dose activity change, negative = inhibition, actives largely listed as inhibitors. 0.56% of 390,000 active. AID 540317; also: nearly all actives have a fitted effect of over 70% in size
Target sequence (P83916 whole entry, looked up): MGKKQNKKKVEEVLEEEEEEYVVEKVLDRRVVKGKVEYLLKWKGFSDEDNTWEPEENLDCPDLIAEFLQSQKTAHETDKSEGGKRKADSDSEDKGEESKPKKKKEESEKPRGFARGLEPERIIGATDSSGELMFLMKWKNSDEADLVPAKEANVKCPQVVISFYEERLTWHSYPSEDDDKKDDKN
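HP1-beta protein (50 nM final) preincubated 30 min at room temperature with biotinylated H3(1-18)K9me3 peptide (50 nM) in PBS pH 7.4, 0.01% Tween-20, then compound added for 30 min. AlphaScreen streptavidin donor/nickel chelate acceptor beads (10 ug/mL final), 30 min dark, luminescence read.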
VDR inhibitor: inhibitors of human vitamin D receptor; AID 504847; 0.93% of 400,000 active; VDR-SRC2-3 peptide fluorescence polarization, 2 h; Potency, µM, without a hit: max response, negative = inhibition, most hits filed as inhibitors; P11473; also: % is scaled to controls: 0 for no effect and ±100 for the full control effect
Target sequence (P11473 whole entry, looked up): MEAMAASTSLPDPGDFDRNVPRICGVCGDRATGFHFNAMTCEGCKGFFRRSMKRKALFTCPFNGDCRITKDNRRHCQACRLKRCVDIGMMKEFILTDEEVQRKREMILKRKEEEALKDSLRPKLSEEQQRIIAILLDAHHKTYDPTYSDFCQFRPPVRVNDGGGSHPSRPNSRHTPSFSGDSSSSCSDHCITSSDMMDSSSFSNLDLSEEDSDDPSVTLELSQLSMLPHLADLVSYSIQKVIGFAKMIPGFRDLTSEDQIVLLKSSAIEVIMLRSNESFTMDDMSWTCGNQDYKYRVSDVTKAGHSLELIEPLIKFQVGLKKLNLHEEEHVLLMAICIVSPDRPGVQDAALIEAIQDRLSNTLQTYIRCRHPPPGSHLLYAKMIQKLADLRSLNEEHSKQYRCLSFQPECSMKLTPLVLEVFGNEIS
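Fluorescence polarization assay measuring small-molecule disruption of VDR binding to the coregulator peptide SRC2-3. Compounds were pin-transferred (23 nl) into the reagent mix and incubated 2 h at room temperature before reading.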
* = called active by the depositor; ? = inconclusive; · = not tested or not shown; [ ] = dose if it differs, or a comment. The list is not random: actives were taken first. Their share in the collection is about 6.9%. Calls follow the shape of the dose curve; as a rule, active = well fitted curve in the direction sought with a large enough effect; inconclusive = small, poorly fitted or top-dose-only effect, or another doubt; inactive = no such curve, though single readings can be large; an effect the other way counts as inactive or inconclusive. Potency is read from the fitted curve at half-maximal effect.

SMILES	PLK1 PBD inh	JMJD2A Tudor inh	BAZ2B inh	L3MBTL1 block	HP1b chromo inh	VDR inhibitor
Cc1cc(C)cc(N2CCn3c2nc2c3c(=O)n(Cc3c(F)cccc3Cl)c(=O)n2C)c1	·	-11%	-13%	·	33%	13%
COc1ccc(N2CCN(C(=O)c3ccccc3N(C)S(=O)(=O)c3ccc(C)cc3)CC2)cc1	2%	?	40µM*	·	-30%	-8%
COc1cccc(C(=O)N(Cc2ccc(N(C)C)cc2)Cc2ccco2)c1	·	40µM*	22µM*	·	?	17%
Fc1ccc2c(c1)C(c1ccc(N3CCOCC3)cc1)=NNC(c1cccs1)=N2	-2%	25µM*	35µM*	-28%	-37%	0%
Cc1cccc(OCC(=O)Nc2ccccc2OCc2cc(=O)n3cc(C)ccc3n2)c1	·	6%	2%	·	33%[57 µM]	2%
Cc1nn(C)c(Oc2cccc(C(F)(F)F)c2)c1C#N	0%	2%	0%	5%	47%	8%
COc1ccc2[nH]c(O)c(N=NC(=O)c3ccc(NS(=O)(=O)c4cccs4)cc3)c2c1	-6%	?	50µM*	-30%	24%	10%
CCOC(=O)C1CCCN(C(=O)Cn2nc(C)n3c(cc4c(OC)cccc43)c2=O)C1 (stereo not drawn)	27µM*	-26%	-5%	·	9%	-22%
Cc1ccc(-n2c(C)cc(/C=N/NC(=O)c3ccncc3)c2C)c(C)c1	1%	?	45µM*	-16%	6%	1%
CCSc1ncc(Cl)c(C(=O)N(Cc2ccc(N(C)C)cc2)Cc2ccco2)n1	·	18µM*	10µM*	·	?	6%
CCCCC(=O)NC(c1ccccc1OC)c1ccc2cccnc2c1O (stereo not drawn)	-17%	-19%[11.4 µM]	?	·	51%	-7%
S=c1[nH]nc(C2CCCCC2)n1/N=C/c1ccc(Cl)cc1	30µM*	-31%	-22%	·	13%	-10%
O=S(=O)(Nc1ccc(-c2ccc(N3CCCC3)nn2)cc1)c1cc(F)ccc1F	·	-15%	-6%	·	19%[57 µM]	13%
O=C(O)CSc1nc(-c2ccccc2)c(-c2ccccc2)[nH]1	-8%	?	-37%	-6%	-5%[57 µM]	-7%
COCCNC(=O)CSc1nc2nn(-c3ccccc3)c(=O)c-2c2n1CCCCC2	24µM*	56µM*	-3%	17%	-12%	2%
Cc1ccc(NC(=S)NNC(=S)Nc2cccc(C(F)(F)F)c2)cc1	19µM*	?	-27%	·	?	28µM*
Cc1ccc(C(C)(C)NC(=O)C2CCC(=O)N(CC3CCCCC3)C2)cc1 (stereo not drawn)	27µM*	-30%	-12%[57.1 µM]	·	-1%	-25%
Cc1ccc(-c2c3c(=O)n(C)c(=O)n(C)c3cn2Cc2ccccc2)cc1	-27%	?	?	·	8%	-17%
CN(C)c1ccc(CNC(=O)c2ccccc2NC(=O)c2nsc3ccccc23)cc1	·	-21%	-30%	·	4%[57 µM]	1%
COc1ccc2[nH]cc(CCNC(=S)NCCc3ccccc3)c2c1	1%	?	28µM*	-2%	-2%	6%
CN(C)c1ccc(-c2nnc3n(Cc4ccccc4)c(=O)c4ccccc4n23)cc1	·	-16%	-27%	·	13%	17%
CN1CCN(C(=O)Cn2c(-c3cccs3)cc3cc(Cl)ccc32)CC1	·	-21%	-15%	·	26%	14%
Cc1occc1C(=O)NNC(=O)c1cccc(F)c1	-12%	-14%[11.4 µM]	-6%	1%	25%	11%
COc1ccc(CC(=O)NCc2n[nH]c(=S)n2-c2ccccc2)cc1	1%	?	-2%	·	45%	-2%
CC[C@@]1(c2ccccc2)C(=O)N(C(=O)OC)N1C(=O)OC	?	-10%	-34%	-1%	64%	?
SMILES	PLK1 PBD inh	JMJD2A Tudor inh	BAZ2B inh	L3MBTL1 block	HP1b chromo inh	VDR inhibitor
CC(C)c1onc(C(=O)Nc2sc3c(c2C#N)CCC3)c1[N+](=O)[O-]	?	-25%	-34%	·	-8%	2%
COc1ccc(S(=O)(=O)NCCSCc2ccco2)cc1	-15%	-30%	50µM*	·	0%	-5%
CC(=O)Nc1nc(-c2ccccc2)c(-c2ccccc2)s1	·	-22%	·	·	25%	4%
COC(=O)c1ccc(/C=N/NC(=O)CC(=O)NC(C)C)cc1	-5%	-19%	-4%	5%	27%	-11%
C=CCc1ccc(OCC(O)CN2CCN(c3ccccc3)CC2)c(OC)c1 (stereo not drawn)	-22%	?	?	·	30%	-15%
CCN(CC)c1ccc(C=Nc2ccc(C)cc2C)c(O)c1	-4%	-10%	-15%	10%	33%	2%
Cc1[nH]c2c(ccc3cccnc32)c1C	-4%	45µM*	35µM*	-22%	?	11%
CC(C)OC(=O)c1cccc(C(=O)O)n1	2%	7.1µM*	?	18%	6%	5%
CCN1CCN(CCCOc2ccc(Cl)cc2Br)CC1	0%	22µM*	20µM*	26%	?	3%
O=C1CN(C(=O)c2ccc(S(=O)(=O)N3CCCCC3)cc2)C(c2ccc(F)cc2)c2cc(Br)ccc2N1 (stereo not drawn)	·	-22%	-5%	·	15%	0%
CCOC(=O)c1c(CSc2cccs2)n(C)c2cc(Br)c(O)c(CN(C)C)c12	-18%	63µM*	40µM*	-22%	?	-4%
Cc1cc2c(s1)c1cnn(Cc3c(F)cccc3F)c(=O)c1n2C	·	-18%	·	·	·	·
O=C(Cc1ccccc1)Nc1nnc2n1CCS2	·	50µM*	79µM*	·	12%[57 µM]	1%
CCOC(=O)c1cc(-c2ccccc2)n(CC(=O)Nc2ccc(OC)cc2OC)c1C	·	22µM*	-6%	·	46%	15%
O=C1C(Cl)=C(NCc2cccnc2)C(=O)c2ccccc21	-26%	-36%	50µM*	·	-8%	-8%
CC(C)c1nnc(NC(=O)CCS(=O)(=O)Cc2ccccc2)s1	?	1%	0%	·	-16%	-5%
Cc1ccc2ncc3c(-c4ccc(F)cc4)nn(CC(=O)Nc4ccccc4C)c3c2c1	·	-15%	-9%	·	17%	2%
Cn1cccc1C(=O)NC(=O)COC(=O)c1cc(S(=O)(=O)N2CCCCC2)ccc1Cl	21µM*	-22%[11.4 µM]	-9%	·	-5%	-11%
COc1cc(OC)c(OC)cc1CNCc1ccco1	-13%	2.8µM*	?	·	?	-12%
C/C(=N\NC(=O)c1c(C)nc2ccccn12)c1ccc(O)cc1O	29%	-32%	1.8µM*	·	34%	-2%
CN1/C(=C\C(=O)c2cncc(Br)c2)C(C)(C)c2ccccc21	-4%	103%	108%	83%	221%	6%
Cc1ccc(NC(=O)CCCNC(=O)c2ccc(Cl)cc2)nc1	3%	1%	-16%	·	14%	-20%
CC(C)C(NC(=O)c1ccccc1F)C(=O)NCc1ccccc1 (stereo not drawn)	27µM*	40µM*	0%	·	-4%	?
